Hits are enriched below; roughly 3.8% of the tested compounds scored in any of these assays.
ATXN2 expr inh: reduces ATXN2 reporter expression in HEK-293 cells; HEK-293 ATXN2-luciferase reporter, luminescence, 24 h; Potency, µM (series often up to 57 µM), most hits filed as inhibitors; hit rate 0.72% among 360,000; AID 1745845; note: nearly all actives have a fitted effect of over 55% in size
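qHTS (up to 57 uM final) was run with 24 h compound exposure of reporter cells at 37 °C. Each well was multiplexed: SteadyGlo luminescence measured ATXN2-luciferase expression after a fluorogenic Gly-Phe-AFC viability readout (25 uM final).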
TGFb SMAD3 inh: blocks TGF-b signaling; Potency, µM (doses to about 46.1 µM), most hits filed as inhibitors; AID 588855; HepG2 CAGA-GFP TGF-b/SMAD3 reporter, GFP fluorescence, 18 h; TGF-beta stimulated, 500 pg/mL final; hit rate 1.2% among 410,000; note: nearly all actives have a fitted effect of over 65% in size
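Smad-responsive CAGA-GFP expression was quantified in HEPG2 cells exposed to compounds and 500 pg/mL final TGF-beta for 18 h at 37 degrees C; unstimulated wells defined full inhibition.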
ATXN viability: viability counter-screen for ATXN expression inhibitors | S2 cells (HEK-293 line with an ATXN2-luciferase reporter) viability, CellTiter-Fluor protease fluorescence, 24 h | Potency, µM (doses to about 56.7 µM), hits mostly cytotoxic | hit rate 0.49% among 400,000; note: nearly all actives have a fitted effect of over 40% in size
HepG2 tox: counter-screen for TGF-b inhibitors: cytotoxicity in HepG2 cells. Potency, µM (highest dose often 46.1 µM), actives largely listed as cytotoxic. hit rate 0.76% among 410,000. HepG2 CAGA-GFP viability, ATP luminescence, 18 h
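HepG2 CAGA-GFP cells (1000/well, DMEM with 1% FBS) received compound, then TGF-beta at 500 pg/mL final, and were incubated 18 hours at 37 degrees C. Viability was read by CellTiter-Glo luminescence. Media-only wells were set as complete cell-killing and DMSO as no toxicity.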
HT1080 IDH1KD tx: HT-1080 IDH1 knockdown cell toxicity (counter line); HT-1080 IDH1 knockdown viability, ATP luminescence, 48 h; Potency, µM (series often up to 46.1 µM), actives largely listed as cytotoxic; hit rate 2% among 360,000; AID 686971
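Using the IDH1-knockdown HT-1080 line run in the same batch and compound series as the NT line, viability after 48 h at 37 °C was determined by CellTiter-Glo luminescence and expressed as % activity.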
HT1080-NT tox: kills 2HG-producing HT-1080-NT fibrosarcoma cells. Potency, µM (series often up to 46.1 µM), actives largely listed as cytotoxic. HT-1080-NT fibrosarcoma viability, CellTiter-Glo ATP luminescence, 48 h. hit rate 1.6% among 360,000. AID 686970;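 note: NT is the 2HG producing partner of a matched IDH1 knockdown line; nearly all actives have a fitted effect of over 55% in size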
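Toxicity toward the 2HG-producing NT line was scored as %Activity, normalised to DMSO and no-cell wells, from CellTiter-Glo luminescence after 48 hours' treatment.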
Each line names hits and unclear results; the compound was inactive in the other large screens. Calls come from the whole dose curve; as a rule, active = well fitted curve in the direction sought with a large enough effect; inconclusive = small, poorly fitted or top-dose-only effect, or another doubt; inactive = no such curve, though single readings can be large; an effect the other way counts as inactive or inconclusive.

Cc1ccc(-c2nc(CCNC(=O)C(=O)Nc3c(C)cccc3C)cs2)cc1	TGFb SMAD3 inh inconclusive (no result: ATXN2 expr inh, ATXN viability, HT1080 IDH1KD tx, HT1080-NT tox)
CC(C)N1CCc2c(sc(NC(=O)c3ccc(C(=O)c4ccccc4)cc3)c2C(N)=O)C1	ATXN2 expr inh inconclusive, TGFb SMAD3 inh inconclusive, ATXN viability inconclusive, HT1080 IDH1KD tx 18.4µM, HT1080-NT tox 20.6µM
COC(=O)c1cc(C)nc(Nc2nc(C(N)Cc3ccc(Cl)cc3)cs2)n1 (stereo not drawn)	HT1080 IDH1KD tx inconclusive
COc1ccc(CCNC(=S)N2CCC(C(=O)c3ccc(F)cc3)CC2)cc1OC	TGFb SMAD3 inh 11µM, HT1080 IDH1KD tx inconclusive (no result: ATXN2 expr inh)
COC(=O)N/N=C/c1cn(CCOc2ccc(OC)cc2)c2ccccc12	TGFb SMAD3 inh inconclusive
CCC/C=C/c1ccc(CN2C(CC(C)C)C(=O)N(Cc3cn(Cc4ccco4)nn3)CCS2(=O)=O)cc1 (stereo not drawn)	ATXN2 expr inh inconclusive, TGFb SMAD3 inh 15.8µM, ATXN viability inconclusive, HT1080 IDH1KD tx inconclusive, HT1080-NT tox inconclusive
COc1ccc(NC(=O)/C=C\C(=O)N(c2ccc(C(C)C)cc2)C(C(=O)NCc2ccco2)c2ccc(C)cc2)cc1 (stereo not drawn)	TGFb SMAD3 inh inconclusive (no result: ATXN2 expr inh, ATXN viability, HT1080 IDH1KD tx, HT1080-NT tox)
COCCCNC(=O)c1ccc(-n2nc(C(F)(F)F)cc2-c2cccs2)cc1	none
CCCC1C(=O)Nc2ccccc2N1C(=O)c1cccc(C)c1 (stereo not drawn)	none
Cc1ccc(NC(=O)/C=C\C(=O)N(c2ccc(C(C)C)cc2)C(C(=O)NCc2ccco2)c2ccc(F)cc2)cc1 (stereo not drawn)	TGFb SMAD3 inh 6.3µM (no result: ATXN2 expr inh, ATXN viability, HT1080 IDH1KD tx, HT1080-NT tox)
O=C(CSc1nnc(Cc2ccccc2)o1)N1CCc2ccccc21	TGFb SMAD3 inh inconclusive
Cc1cccc(NC(=O)C2CCC(CNS(=O)(=O)c3csc(C(N)=O)c3)CC2)c1C (stereo not drawn)	none (no result: HT1080 IDH1KD tx, HT1080-NT tox)
CCCNC(=O)c1ccc2c(c1)sc1nc(-c3ccc(C)cc3)cn12	none (no result: ATXN2 expr inh, ATXN viability, HT1080 IDH1KD tx, HT1080-NT tox)
CCOC(=O)c1[nH]c(C)c(C(=O)Nc2ccccc2C)c1C	HT1080 IDH1KD tx 2.31µM, HT1080-NT tox 5.8µM
CCNC(=O)c1c(C)[nH]c(C(=O)OCC)c1C	none
Cc1ccc(Nc2nc(-c3ccc(O)c(O)c3)cs2)nc1	TGFb SMAD3 inh inconclusive, HT1080 IDH1KD tx 23µM, HT1080-NT tox inconclusive
O=C(c1ccccc1)N1CCN(C(=O)c2ccc([N+](=O)[O-])cc2)CC1	none
O=c1cc(CCl)nc2sc3ccccc3n12	TGFb SMAD3 inh inconclusive, ATXN viability inconclusive, HepG2 tox 16µM, HT1080 IDH1KD tx inconclusive, HT1080-NT tox 16µM
CN1C(=O)c2ccccc2Sc2ccc(NC(=O)COc3ccc(Cl)cc3)cc21	TGFb SMAD3 inh 2.8µM, ATXN viability inconclusive (no result: HT1080 IDH1KD tx, HT1080-NT tox)
O=[N+]([O-])c1cc(O)c2ncccc2c1	ATXN2 expr inh 5µM, TGFb SMAD3 inh 5µM, ATXN viability inconclusive, HepG2 tox 4µM, HT1080 IDH1KD tx 2.3µM, HT1080-NT tox 1.8µM
COc1cc2cnc(-c3ccccc3)c(-c3ccc(C(F)(F)F)cc3)c2cc1OC	ATXN2 expr inh inconclusive, TGFb SMAD3 inh 11µM, ATXN viability inconclusive
CC(C)N1CCc2c(sc(NC(=O)Cc3ccccc3)c2C(N)=O)C1	none
COc1ccccc1C(=O)Nc1nc(-c2ccc(S(=O)(=O)N3CCOCC3)cc2)cs1	ATXN2 expr inh 14µM, ATXN viability inconclusive, HT1080 IDH1KD tx inconclusive, HT1080-NT tox inconclusive
CCOC(=O)N1CCN(C(=O)CSc2cc(C)nc3c(-c4ccccc4OC)c(C)nn23)CC1	TGFb SMAD3 inh inconclusive, ATXN viability inconclusive, HT1080 IDH1KD tx 11µM, HT1080-NT tox 10µM
CCOC(=O)c1c(C)[nH]c(C(=O)N/N=C\c2ccccc2O)c1C	ATXN2 expr inh inconclusive, ATXN viability inconclusive, HT1080 IDH1KD tx 5.8µM, HT1080-NT tox 7.31µM

Source: PubChem (National Center for Advancing Translational Sciences (NCATS))
